Pf Dd2 inh: qHTS Primary assay for Inhibitors of Plasmodium falciparum Dd2 growth in vitro; hit rate 4.3% among 120,000; P. falciparum Dd2 growth, SYBR Green, 72 h; Potency, µM (doses to about 28.9 µM), for the others: at the top dose activity, negative = inhibition, hits mostly inhibitors; AID 1347417, 2020; active = well fitted inhibition curve with a large enough effect;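 note: plate controls were DMSO vehicle for no effect and reference drug for full effect; nearly all actives have a fitted effect of over 65% in size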
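Readout: SYBR Green fluorescence, 485 nm excitation, 535 nm emission, after ~16 h lysis at 37C. Before that, Dd2-infected red cells (2.5% hematocrit) grew 72 h with compound, 29 uM top final concentration.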
The depositor's hits bear a star; i = inactive; [ ] = another dose, or the depositor's remark. The sample as a whole holds a higher share of hits than the screen did. Potency is the fitted concentration of half-maximal effect.

SMILES | Pf Dd2 inh
O=C1CC2CCCC(C1)N2[S+](=O)([O-])c1cc(C(F)(F)F)cc(C(F)(F)F)c1 | -17%
COCCO[C@H]1C(=O)N(C2CCN(C(=O)NCc3ccccc3)CC2)[C@H]1c1ccncc1 | -5%
COc1ccc(Nc2cnc3ccc(-c4ccc(OC)c(OC)c4)nn23)cn1 | i
COc1ccc(-c2nc3c(c(SCC(=O)N4CCCCC4)n2)Cc2cc(Cl)ccc2O3)cc1 | 48%
CCCC(=O)N1Cc2ccccc2CC2(CCCCN2Cc2ccncc2)C1 (configuration not stated) | 8.9µM*
COc1ccccc1C(=O)NC1CCN(c2cn[nH]c(=O)c2)CC1 | i
CCOC(=O)N1CCc2c(sc3c2c(=O)n(-c2ccc(CC)cc2)c(=O)n3Cc2cccc(OC)c2)C1 | -26%
Cc1nc(CNc2ncc(S(C)(=O)=O)c(C3CCCNC3)n2)sc1C (configuration not stated) | -7%
Cc1noc(C)c1CCC(=O)NC1CCCc2c1[nH]c1ccc(F)cc21 (configuration not stated) | 11µM*
Cc1cc2ncc(C(=O)N3CCCCC3)cn2n1 | 1%[44.1 µM]
O=C(C1CCC1)N1CCC(N(C(=O)C2CC2)C2CCOCC2)CC1 | 57%
COc1ccc(-c2cc([C@H]3CN4CC[C@H]3C[C@@H]4CNC(=O)NC(C)C)nc(C)n2)cc1OC | i
COc1ccc(N2Cc3c(NCCc4ccc(F)cc4)ncnc3N(C)CC2=O)cc1 | -28%
COC(=O)c1ccc(NC(=O)c2c(NCc3cccc(F)c3)sc3c2CCCC3)cc1 | 13µM*
CCOc1ccc(CN(CCc2ccc3c(c2)OCO3)Cc2ccc(C)cc2)cc1 | 10µM*
Cc1cccc(CCNC(=O)c2c[nH]c3ccc(S(=O)(=O)Nc4ccccc4F)cc3c2=O)c1 | -18%
C#C[C@H]1CN2CC[C@H]1C[C@@H]2COC(=O)Nc1ccc(Br)cc1 | i
c1ccc(-n2cc(CN(Cc3ccccn3)CC3CCCO3)nn2)cc1 (configuration not stated) | -5%
COc1ccc(NC(=O)c2ccc3c(c2)CCN3S(=O)(=O)c2ccc(C)cc2)cc1Cl | 8.9µM*
CCN1c2cc(C(=O)N3CCN(c4ccccc4F)CC3)ccc2C(=O)N2CCCCC21 (configuration not stated) | i
CCN(CC)c1nn2c(=O)c(C(=O)NCCc3ccccc3C)cnc2s1 | 7%
CC1CCCN(c2c(S(=O)(=O)c3ccccc3)cnc3ccc(Cl)cc23)C1 (configuration not stated) | -13%
Cc1nc(CN2CCOc3c(O)cc(-c4nc5ccccc5s4)cc3C2)no1 | -25%
O=C1CCN(CC2CC2)CCCC(c2nc(-c3cccnc3)no2)CCN1 (configuration not stated) | i
C=C[C@H]1CN2CC[C@H]1C[C@@H]2CNS(C)(=O)=O | -13%[44.1 µM]
SMILES | Pf Dd2 inh
COc1ccc(OC)c(S(=O)(=O)NC[C@H]2C[C@@H]3CCN2C[C@@H]3c2cc(-c3ccco3)nc(C)n2)c1 | i
NC(=O)Cc1c[nH]c2ncc(-c3ccccc3F)cc12 | i
COCCn1c(C)cc(C(=O)N2[C@H]3CC[C@@H]2c2cnc(-c4ccc(F)cc4)nc2C3)c1C | 11µM*
COc1ccc(OCC(O)CN2CCC(O)CC2)c(CN(C)Cc2csc(C)n2)c1 (configuration not stated) | -14%
CSc1ccc(CCNC(=O)c2ccc(CS(=O)(=O)c3ccc(Br)cc3)o2)cc1 | 11%[0.594 µM]
CCCC(=O)Nc1cc(C)c(O)c(-c2nc3ncccc3o2)c1 | 11%
O=C(CN1C(=O)CCc2cc(S(=O)(=O)N3CCOCC3)ccc21)Nc1cccc(C(F)(F)F)c1 | -2%
CCOc1ccc(NC(=O)CC2C(=O)N(c3ccc(OC)cc3)C(=O)N2C2CCCCC2)cc1 (configuration not stated) | 9%
CC(=O)N1CCC(C2CCN(S(=O)(=O)c3ccc(C)c(Cl)c3)C2)CC1 (configuration not stated) | -21%
COc1ccc(C(=O)N2CCC(c3nc(C4CCOCC4)no3)C2)cc1OC (configuration not stated) | 8%
Cn1c(=O)n(C/C=C/c2ccccc2)c(=O)c2c1nc1n2CCN1c1ccc(Cl)cc1 | 26%
COc1ccc(-c2cc([C@H]3CN4CC[C@H]3C[C@@H]4CNC(=O)c3ccc(C)cc3)n(C)n2)cc1OC | -9%
CCC(=O)N1CCc2cc(Br)cc(S(=O)(=O)N3CCN(c4cc(C)ccc4C)CC3)c21 | 5%
Cc1nc(-c2ccc(N(C)C)cc2)cc([C@H]2CN3CC[C@H]2C[C@@H]3COC(=O)NC(C)C)n1 | -4%
O=C1CC(c2ccccc2)N(Cc2ccccn2)CCCCCN1 (configuration not stated) | -17%
Cc1cccc2nc(CNC(=O)c3cccc(C4CCNC4)c3)cn12 (configuration not stated) | -9%
Cc1noc(C)c1CN1CCCC(COc2ccccc2C(=O)N2CCC(C)CC2)C1 (configuration not stated) | -3%
Cn1nnc(-c2cccc(NC(=O)CC[C@H]3NC(=O)c4ccccc4NC3=O)c2)n1 | -20%
COc1cc(C(=O)Nc2ccc(NC(=O)c3ccc(C(C)(C)C)cc3)cc2)cc(OC)c1OC | i
Cn1nc(-c2ccc(F)cc2)cc1[C@H]1CN2CC[C@H]1C[C@@H]2CNC(=O)c1cccs1 | 13µM*
CCC(C)NC(=O)CSc1nc2c(sc3ccccc32)c(=O)n1Cc1ccccc1Cl (configuration not stated) | 25%
CC(C(=O)NCCc1cccnc1)C1CCOCC1 (configuration not stated) | 37%
O=C(NCc1cccnc1)C1CCN(C2CCN(Cc3ccc4c(c3)CCO4)CC2)CC1 | -12%
Cn1cnc(CN2CCNc3cc(Nc4ccccc4)ncc3C2)c1 | i
CN(CCNc1nc(CCN)nc2ccccc12)S(C)(=O)=O | 8%
SMILES | Pf Dd2 inh
O=S(=O)(c1ccccc1C(F)(F)F)N1CCCC1c1nncn1Cc1ccncc1 (configuration not stated) | -10%
CC1CCCN(Cc2c(O)ccc3c(=O)c(Oc4ccccc4Cl)c(C(F)(F)F)oc23)C1 (configuration not stated) | 0.89µM*
CC(=O)N1CC2(CCN(Cc3cccc(C(N)=O)c3)C2)Cc2ccccc21 (configuration not stated) | -18%
COc1ccc(-n2nc(C)c([C@H]3C=C[C@@H](OC(=O)N[C@H](C)c4ccccc4)C3)c2C)cc1 | 7.9µM*
COCCNC(=O)[C@H]1CN2CCC1C[C@@H]2Cn1cc(-c2cccc(N)c2)nn1 (some centres not stated) | -9%[44.1 µM]
CNC(=O)[C@@H]1C[C@@H](O)CN1C1CCN(C(=O)CCc2ccccc2)CC1 | 13%
CCNC(=O)N1[C@H]2CC[C@@H]1c1cnc(-c3ccccc3)nc1C2 | -21%
O=C(Cn1nc2c(cc1=O)CCCC2)Nc1nc(-c2cccnc2)cs1 | -25%
C[C@]1(CO)C2CC[C@@H](O)[C@@H](CC(=O)N3CCCC3)[C@]2(C)CC[C@H]1OC(=O)Nc1ccccc1 (some centres not stated) | 8.9µM*
CCc1nc2c(c(-c3ccc(Cl)cc3)n1)CN(CC1CC1)CC2 | 4.5µM*
CC1(c2ccccc2)N(Cc2ccccc2C#N)C(=O)OC12CCN(C(=O)Cc1cccc(F)c1)CC2 (configuration not stated) | 11µM*
CCCSc1nc2ccccc2c(=O)n1-c1ccccc1OC | -8%
COc1ccc2[nH]c(=O)c(CCC(=O)NCCc3ccccn3)cc2c1 | i
COc1cccc(CNC(=O)CN2C(=O)CCCc3ccccc32)c1OC | -24%
COc1ccccc1-c1cc([C@H]2CN3CC[C@H]2C[C@@H]3CNC(=O)c2ccc(C)cc2)n(C)n1 | i
O=C(NC[C@H]1OC[C@@H](NCc2cccs2)[C@@H]1O)Nc1ccccc1 | -3%[44.1 µM]
COc1ccc(NC(=O)Cn2c(C)ccc(NS(=O)(=O)c3ccccc3)c2=O)c(C)c1 | 12%

Screening data (PubChem)
